# Sampled rows, rich in hits. Any-hit rate of the full collection: about 12%.
# WT yeast gro inh – growth inhibition of WT yeast, mitochondrial fusion screen; mitochondrial fusion phenotypic screen, WT strain; inhibition, % at 10 µM; actives 2.1% (n = 190,000); AID 1362; in the data active means inhibition above about 58%; tested in S. cerevisiae
# Cl transport mod – modulates chloride dependent transport by human KCC2. Q9H2X9. B-score of Tl+ flux slope (higher = more flux/activation; lower = inhibition) at 10 µM. actives 2.2% (n = 190,000). KCC2 cells, thallium flux FluoZin-2 fluorescence;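 active means thallium flux slope and its plate-corrected score both differing from the plate sample mean at a set confidence after two filtering rounds, in either direction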;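 further: slope of fluorescence scaled to starting intensity during 10 to 20 s after thallium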
# L major viab – reduces viability of Leishmania major promastigotes; resazurin fluorescence viability; inhibition, % at 10 µM; actives 9% (n = 200,000); in the data active means inhibition above about 50%;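 further: promastigotes grown with compound for 44 hours at 28 °C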
# ROMK mod – human ROMK K+ channel modulation, primary screen | P48048 | Tet-inducible ROMK, thallium flux fluorescence; actives lie on both sides | B-score at 10 µM | actives 2% (n = 130,000);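 active means signal ratio slope over the read window, or its plate-corrected B-score, at least 3 SD from the plate mean, either direction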;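 further: B-score of the F/F0 ratio slope over 7 to 12 s after thallium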
# Calpain2 inh – blocks pig calpain II enzyme activity; inhibition, % at 16 µM; AID 1236; purified calpain II, fluorogenic peptide substrate, 30 min; actives 0.37% (n = 220,000);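 active means inhibition above about 50%, limit read from the data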
# Active calls of the source: *; i = inactive; · = not tested or not shown.
SMILES,WT yeast gro inh,Cl transport mod,L major viab,ROMK mod,Calpain2 inh
COc1ccc(S(=O)(=O)Nc2ccccc2C)cc1C(=O)N1CCOCC1,18,-0.032,-4,-0.28,2
CCn1c(C)c2c(C)nnc(C)c2c1C,4,·,19,·,-26
O=C(c1ccccc1)N1CCCC(c2nc3c(nnn3Cc3ccccc3)c(=O)[nH]2)C1 (stereo not drawn),-11,-0.81,5,·,26
CCOC(=O)c1ccc(NC(=O)CN2C(=O)NC3(CCCCCC3)C2=O)cc1,7,0.52,91*,0.23,11
COc1cc(C)c(S(=O)(=O)n2ccc(C)n2)cc1C,-10,-0.95,1,-0.13,-27
S=C1NCN(Cc2ccco2)CN1CCc1ccccc1,·,0.0017,·,·,-10
CCN(C(=O)CCN1C(=O)c2ccccc2C1=O)C1CCCCC1,-19,0.085,-9,·,14
O=C1/C(=C/c2ccncc2)SC(=S)N1C1CCS(=O)(=O)C1 (stereo not drawn),-14,·,100*,·,-3
COC(=O)Cc1csc(NC(=O)CSc2nnc3ccccn23)n1,-13,0.35,-14,-0.61,4
Cn1nnnc1SCc1nc2scc(-c3ccc(Cl)cc3)c2c(=O)[nH]1,·,-0.46,·,·,-38
COc1ccc(CCNC(=O)COc2ccc(S(=O)(=O)NC3CCCCC3)cc2Cl)cc1,-17,·,75*,·,32
CN(C)/C=C/C(=O)c1cnc(-c2ccccn2)s1,-6,0.039,-5,-0.87,-10
Cc1cccc(Cn2cnc3c(nnn3Cc3ccc(Cl)cc3)c2=O)c1,7,·,-3,-0.94,18
O=C(OCC(=O)N1CCN(S(=O)(=O)c2ccccc2)CC1)c1ccc([N+](=O)[O-])o1,8,0.093,95*,-0.63,-40
COC(=O)c1[nH]c2ccc(Br)cc2c1NC(=O)CN1CCN(C2CCCCC2)CC1,20,·,101*,·,-29
CC1CN(c2nc(-c3ccc(Br)cc3)nnc2-c2ccccc2)CC(C)N1 (stereo not drawn),38,0.3,90*,·,23
CC(C)N(Cc1nc(-c2ccc(Cl)cc2)no1)C(=O)CCC1CCCC1,67*,-0.35,-7,·,-9
c1ccc(Cn2c(CNc3nc4ccccc4n3CCN3CCOCC3)nc3ccccc32)cc1,1,·,59*,-1.6,-32
CCNc1nc(CN2CCCCC2)nc2scc(-c3ccccc3)c12,14,-0.29,23,·,17
O=C(CSc1ncnc2c1nnn2-c1ccc(F)cc1)NCC1CCCO1 (stereo not drawn),2,·,41,-0.83,-12
CC(C)CCc1noc(CN(C)CC2CCN(Cc3ccccc3)CC2)n1,11,·,83*,-0.066,-9
CC1=CC(C)(C)N=C(Nc2ccc(C)cc2)S1,10,0.62,29,·,12
CCOc1ccc(C(=O)NC(=S)Nc2ccc(NC(=O)CC)cc2)cc1[N+](=O)[O-],-1,0.31,-1,1.5,-16
Cc1ccc2nc3c(cc(C(N)=S)c(=N)n3CCCOC(C)C)c(=O)n2c1,12,·,86*,·,-117
Cn1cnnc1Sc1ccc(C(F)(F)F)cc1[N+](=O)[O-],1,1.4,6,0.038,-4
SMILES,WT yeast gro inh,Cl transport mod,L major viab,ROMK mod,Calpain2 inh
C[C@@H](C(=O)Nc1nc(-c2ccccn2)cs1)N1C(=O)C2CCCCC2C1=O (stereo partly drawn),55,0.0087,100*,-0.1,7
C(=N\Nc1nc(N2CCCCCC2)nc(N2CCCCCC2)n1)/c1ccccc1,68*,0.46,61*,·,6
CCc1nccn1S(=O)(=O)c1ccc(C)c(C)c1,-3,·,-1,-1.3,-24
O=C(Nc1ccccc1C(=O)N1CCN(Cc2ccccc2)CC1)c1ccccn1,8,0.0015,-5,-0.51,-4
COc1cc(C(C)=O)ccc1OCC(O)CN(CCO)Cc1ccccc1 (stereo not drawn),-25,0.47,-5,0.39,1
COc1ccc(CCNC(=O)/C=C/c2ccc(OC)c(S(=O)(=O)N3CCOCC3)c2)cc1,·,0.2,·,·,-20
O=C(NC1CCCCCC1)c1cccs1,5,-0.0016,-7,·,-24
O=C(Nc1cccc(-c2nc3cccnc3s2)c1)C1c2ccccc2Oc2ccccc21,-6,0.11,-7,-1.8,55*
CC(NC(=O)Cn1nc(C(=O)O)c2ccccc2c1=O)C12CC3CC(CC(C3)C1)C2 (stereo not drawn),48,-1.3,-3,-1.4,2
CCN(CC)S(=O)(=O)c1cccc(-c2nnc(SCC(=O)c3ccc(Cl)s3)n2C)c1,·,-0.82,78*,-0.83,-8

# Screening results deposited in PubChem by several laboratories.
